A number with no mark means an inactive call.
What was measured:
Experiment in all cases: log2 ratio of Biotin-Ahx-Ub-VS probe labelling (fragment/DMSO); higher = less target engagement (more negative = stronger competition), active = hit call of the paper (q ≤ 0.05, log2 ratio ≤ -1)
Conditions in all cases: compound concentration: 200 uM; treatment time: 3 h
ALG13 = biological target: T1, ALG13 (UniProt Q9NP73)
T1 sequence (whole entry): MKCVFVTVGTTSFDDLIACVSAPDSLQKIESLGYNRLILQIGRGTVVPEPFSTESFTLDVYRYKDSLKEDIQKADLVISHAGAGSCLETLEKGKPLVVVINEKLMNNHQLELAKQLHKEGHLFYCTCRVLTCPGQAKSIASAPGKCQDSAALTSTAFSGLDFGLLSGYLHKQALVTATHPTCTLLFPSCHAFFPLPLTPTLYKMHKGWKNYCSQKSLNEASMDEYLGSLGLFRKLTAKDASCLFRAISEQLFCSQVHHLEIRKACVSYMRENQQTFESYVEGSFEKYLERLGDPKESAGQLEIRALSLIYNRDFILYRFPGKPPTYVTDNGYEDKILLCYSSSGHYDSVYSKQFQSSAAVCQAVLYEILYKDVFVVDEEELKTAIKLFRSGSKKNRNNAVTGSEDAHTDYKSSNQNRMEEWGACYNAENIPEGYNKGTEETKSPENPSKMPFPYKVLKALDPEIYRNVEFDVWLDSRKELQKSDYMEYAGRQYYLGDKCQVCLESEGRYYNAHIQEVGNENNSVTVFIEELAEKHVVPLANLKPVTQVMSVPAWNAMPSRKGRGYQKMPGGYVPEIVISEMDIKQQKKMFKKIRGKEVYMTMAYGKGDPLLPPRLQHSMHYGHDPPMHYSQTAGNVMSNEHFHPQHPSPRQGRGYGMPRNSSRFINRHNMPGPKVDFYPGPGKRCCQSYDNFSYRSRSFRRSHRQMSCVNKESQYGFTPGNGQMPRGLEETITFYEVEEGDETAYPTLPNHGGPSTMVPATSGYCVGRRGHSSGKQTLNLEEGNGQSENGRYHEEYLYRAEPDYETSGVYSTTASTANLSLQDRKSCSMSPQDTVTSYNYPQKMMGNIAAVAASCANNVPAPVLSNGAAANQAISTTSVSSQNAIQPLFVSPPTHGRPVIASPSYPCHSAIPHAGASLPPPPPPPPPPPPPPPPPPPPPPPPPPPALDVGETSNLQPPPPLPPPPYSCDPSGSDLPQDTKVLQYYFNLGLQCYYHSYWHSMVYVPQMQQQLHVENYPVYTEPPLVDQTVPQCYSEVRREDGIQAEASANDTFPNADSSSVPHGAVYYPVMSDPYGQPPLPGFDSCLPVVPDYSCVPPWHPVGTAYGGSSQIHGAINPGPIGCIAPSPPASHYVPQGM
In short: (§1)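 In triplicate, 495 µg of HEK293T lysate per sample was incubated with fragment at 200 µM or vehicle for 3 h. Biotin-Ahx-Ub-VS was then added to 0.5 µM final for 1 h, and labelled DUBs were captured with NeutrAvidin, digested with LysC and trypsin, and measured by diaPASEF LC-MS/MS. Data are average log2 fragment/vehicle ratios by unpaired t-test from global-median-normalised Spectronaut label-free quantities, restricted to proteins with ≥2 unique peptides.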

ATXN3 = ATXN3 (UniProt P54252)
In short: as §1

BAP1 = biological target: T2, BAP1 (UniProt Q92560)
T2 sequence (whole entry): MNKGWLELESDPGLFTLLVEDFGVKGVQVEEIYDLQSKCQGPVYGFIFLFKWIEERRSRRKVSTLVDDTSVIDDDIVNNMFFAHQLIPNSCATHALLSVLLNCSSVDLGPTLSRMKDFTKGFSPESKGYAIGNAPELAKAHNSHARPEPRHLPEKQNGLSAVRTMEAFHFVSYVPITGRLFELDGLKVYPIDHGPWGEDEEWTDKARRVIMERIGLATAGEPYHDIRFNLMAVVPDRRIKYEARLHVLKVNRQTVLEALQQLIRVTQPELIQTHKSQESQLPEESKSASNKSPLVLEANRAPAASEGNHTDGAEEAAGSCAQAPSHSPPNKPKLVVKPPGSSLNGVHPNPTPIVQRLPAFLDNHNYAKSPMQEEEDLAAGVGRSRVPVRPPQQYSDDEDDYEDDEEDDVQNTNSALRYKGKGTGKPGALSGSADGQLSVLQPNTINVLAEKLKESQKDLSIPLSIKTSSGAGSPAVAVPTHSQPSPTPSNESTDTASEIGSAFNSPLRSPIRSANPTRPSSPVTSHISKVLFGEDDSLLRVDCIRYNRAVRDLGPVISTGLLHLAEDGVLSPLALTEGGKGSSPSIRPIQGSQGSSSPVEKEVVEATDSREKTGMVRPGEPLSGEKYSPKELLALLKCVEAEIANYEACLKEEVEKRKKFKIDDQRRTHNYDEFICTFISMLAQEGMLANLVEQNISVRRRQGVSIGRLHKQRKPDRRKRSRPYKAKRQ
In short: as §1

EIF3F = EIF3F (UniProt O00303)
In short: as §1

EIF3H = EIF3H (UniProt O15372)
In short: as §1

FAM105A = biological target: T3, FAM105A (UniProt Q9NUU6)
T3 sequence (whole entry): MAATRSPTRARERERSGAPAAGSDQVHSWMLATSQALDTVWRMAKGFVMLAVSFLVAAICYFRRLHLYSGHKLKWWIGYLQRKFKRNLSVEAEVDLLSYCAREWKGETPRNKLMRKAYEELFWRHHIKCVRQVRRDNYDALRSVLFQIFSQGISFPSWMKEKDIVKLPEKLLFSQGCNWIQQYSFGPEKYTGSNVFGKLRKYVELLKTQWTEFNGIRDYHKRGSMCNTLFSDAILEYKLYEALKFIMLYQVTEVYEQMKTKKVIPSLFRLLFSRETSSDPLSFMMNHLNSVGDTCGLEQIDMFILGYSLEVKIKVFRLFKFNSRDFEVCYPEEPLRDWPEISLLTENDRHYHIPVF
In short: as §1

OTUB1 = OTUB1 (UniProt Q96FW1)
In short: as §1

OTUD4 = biological target: T4, OTUD4 (UniProt Q01804)
T4 sequence (whole entry): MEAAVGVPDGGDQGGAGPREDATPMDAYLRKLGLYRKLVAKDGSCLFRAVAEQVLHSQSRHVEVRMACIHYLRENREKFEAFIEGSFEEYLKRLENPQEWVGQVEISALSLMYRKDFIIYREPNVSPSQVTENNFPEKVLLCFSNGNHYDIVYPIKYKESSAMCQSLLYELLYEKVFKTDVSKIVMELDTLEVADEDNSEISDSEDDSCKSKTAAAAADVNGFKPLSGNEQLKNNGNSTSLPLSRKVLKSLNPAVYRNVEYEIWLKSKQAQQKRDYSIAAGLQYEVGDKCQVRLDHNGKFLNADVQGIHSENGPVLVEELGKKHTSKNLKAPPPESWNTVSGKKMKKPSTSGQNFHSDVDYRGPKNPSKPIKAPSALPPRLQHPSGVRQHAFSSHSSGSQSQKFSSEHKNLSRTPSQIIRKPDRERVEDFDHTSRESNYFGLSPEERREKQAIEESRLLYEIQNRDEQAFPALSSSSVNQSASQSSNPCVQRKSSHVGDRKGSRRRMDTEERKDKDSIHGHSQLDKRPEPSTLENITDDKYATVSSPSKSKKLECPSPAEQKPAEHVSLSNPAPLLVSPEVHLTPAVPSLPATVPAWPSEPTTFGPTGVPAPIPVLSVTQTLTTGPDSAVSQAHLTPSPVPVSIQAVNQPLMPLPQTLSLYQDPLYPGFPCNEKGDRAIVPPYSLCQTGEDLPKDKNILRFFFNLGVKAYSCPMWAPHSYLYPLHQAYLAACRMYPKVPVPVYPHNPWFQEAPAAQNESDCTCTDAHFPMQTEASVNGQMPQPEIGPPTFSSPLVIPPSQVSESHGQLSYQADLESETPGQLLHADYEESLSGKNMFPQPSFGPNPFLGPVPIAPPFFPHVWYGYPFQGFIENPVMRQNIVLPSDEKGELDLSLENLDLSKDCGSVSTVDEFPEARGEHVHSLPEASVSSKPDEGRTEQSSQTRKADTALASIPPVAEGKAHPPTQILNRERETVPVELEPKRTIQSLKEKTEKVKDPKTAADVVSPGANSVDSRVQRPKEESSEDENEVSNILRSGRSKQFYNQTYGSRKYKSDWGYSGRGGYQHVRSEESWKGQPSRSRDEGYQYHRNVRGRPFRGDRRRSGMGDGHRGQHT
In short: as §1

OTUD5 = biological target: T5, OTUD5 (UniProt Q96G74)
T5 sequence (whole entry): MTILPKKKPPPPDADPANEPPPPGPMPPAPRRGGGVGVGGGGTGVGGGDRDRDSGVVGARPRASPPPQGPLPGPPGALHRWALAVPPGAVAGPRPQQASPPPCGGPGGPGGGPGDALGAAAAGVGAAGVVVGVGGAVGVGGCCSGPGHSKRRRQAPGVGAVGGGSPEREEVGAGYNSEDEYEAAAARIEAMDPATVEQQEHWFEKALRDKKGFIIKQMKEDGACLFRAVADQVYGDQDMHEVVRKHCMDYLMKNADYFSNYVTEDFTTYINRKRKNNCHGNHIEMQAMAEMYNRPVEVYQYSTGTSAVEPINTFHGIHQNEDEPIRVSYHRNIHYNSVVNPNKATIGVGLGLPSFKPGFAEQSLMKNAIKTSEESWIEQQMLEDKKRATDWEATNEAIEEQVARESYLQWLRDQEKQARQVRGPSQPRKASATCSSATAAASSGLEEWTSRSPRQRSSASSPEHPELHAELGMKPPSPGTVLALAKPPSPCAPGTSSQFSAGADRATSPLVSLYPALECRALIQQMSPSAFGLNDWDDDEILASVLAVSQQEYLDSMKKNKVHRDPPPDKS
In short: as §1

Sequence of EIF3H (O15372 whole entry): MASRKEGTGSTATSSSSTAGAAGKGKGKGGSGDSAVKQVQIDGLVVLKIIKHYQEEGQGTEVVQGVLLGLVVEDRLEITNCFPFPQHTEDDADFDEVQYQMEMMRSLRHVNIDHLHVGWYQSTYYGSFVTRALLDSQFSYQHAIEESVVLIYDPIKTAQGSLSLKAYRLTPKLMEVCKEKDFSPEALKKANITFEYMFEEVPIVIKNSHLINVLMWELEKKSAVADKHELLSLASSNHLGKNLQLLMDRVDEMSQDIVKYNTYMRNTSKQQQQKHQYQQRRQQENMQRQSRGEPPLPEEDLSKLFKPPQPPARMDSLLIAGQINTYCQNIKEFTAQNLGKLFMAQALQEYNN
Sequence of ATXN3 (P54252 whole entry): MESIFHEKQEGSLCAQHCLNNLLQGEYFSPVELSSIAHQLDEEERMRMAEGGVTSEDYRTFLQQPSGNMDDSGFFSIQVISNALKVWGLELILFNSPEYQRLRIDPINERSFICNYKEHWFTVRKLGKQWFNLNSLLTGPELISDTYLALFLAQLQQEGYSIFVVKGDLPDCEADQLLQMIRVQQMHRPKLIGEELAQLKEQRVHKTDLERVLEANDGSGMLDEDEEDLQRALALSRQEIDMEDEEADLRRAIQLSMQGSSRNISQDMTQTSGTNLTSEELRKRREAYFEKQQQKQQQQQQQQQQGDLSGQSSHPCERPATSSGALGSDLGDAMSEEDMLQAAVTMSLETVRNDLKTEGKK
Sequence of OTUB1 (Q96FW1 whole entry): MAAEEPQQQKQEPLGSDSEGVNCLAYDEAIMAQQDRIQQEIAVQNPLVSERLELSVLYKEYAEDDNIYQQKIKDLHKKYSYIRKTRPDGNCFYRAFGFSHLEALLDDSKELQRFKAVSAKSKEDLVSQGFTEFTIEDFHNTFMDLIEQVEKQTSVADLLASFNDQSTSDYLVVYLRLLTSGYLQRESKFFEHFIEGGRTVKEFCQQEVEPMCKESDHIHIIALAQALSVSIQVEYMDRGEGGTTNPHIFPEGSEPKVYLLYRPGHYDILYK
Sequence of EIF3F (O00303 whole entry): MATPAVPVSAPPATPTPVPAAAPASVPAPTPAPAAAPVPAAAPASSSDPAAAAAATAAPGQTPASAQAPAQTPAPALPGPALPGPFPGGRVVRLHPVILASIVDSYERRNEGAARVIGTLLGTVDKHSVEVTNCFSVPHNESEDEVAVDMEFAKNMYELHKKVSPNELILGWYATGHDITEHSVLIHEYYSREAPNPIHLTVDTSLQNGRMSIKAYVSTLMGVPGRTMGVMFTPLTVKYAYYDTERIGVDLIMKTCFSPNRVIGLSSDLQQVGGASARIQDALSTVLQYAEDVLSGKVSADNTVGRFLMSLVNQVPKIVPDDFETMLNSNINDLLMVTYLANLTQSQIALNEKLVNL

O=C(CCl)Nc1cccc(NC(=O)c2ccccc2)c1
log2 ratio of Biotin-Ahx-Ub-VS probe labelling (ALG13): 0.117
log2 ratio of Biotin-Ahx-Ub-VS probe labelling (ATXN3): 0.278
log2 ratio of Biotin-Ahx-Ub-VS probe labelling (BAP1): -3.32 (active)
log2 ratio of Biotin-Ahx-Ub-VS probe labelling (EIF3F): -0.291
log2 ratio of Biotin-Ahx-Ub-VS probe labelling (EIF3H): 0.304
log2 ratio of Biotin-Ahx-Ub-VS probe labelling (FAM105A): -0.516
log2 ratio of Biotin-Ahx-Ub-VS probe labelling (OTUB1): -0.202
log2 ratio of Biotin-Ahx-Ub-VS probe labelling (OTUD4): 0.39
log2 ratio of Biotin-Ahx-Ub-VS probe labelling (OTUD5): -0.0636

Source: the supplement of paper PMC11732987, “Enantioselective OTUD7B fragment discovery through chemoproteomics screening and high-throughput optimisation” (Communications Chemistry, 2025)
